In ChEMBL document CHEMBL3433997, “St. Jude Leishmania screening dataset” (2016):

Target: Glucose transporter (Leishmania mexicana) (UniProt O61059)
Assay: ST_JUDE_LEISH: Cytotoxicity at 2uM final concentration against transgenic Leishmania Mexicana promastigotes LmGT2 that are glucose transport deficient and complemented with the L. Mexicana glucose transporter 2. Activity is measured by DNA content using SYBR green in vitro
Format: functional

| SMILES | inhibition [%] |
| --- | --- |
| Cc1ccc2nc(-c3ccc(C(=O)NC4CCN(Cc5ccccc5)CC4)s3)[nH]c2c1 | 1.22 |
| CC(C)(C)c1ccc(CNC(=O)c2cc(CNC3CCNCC3)ccc2O)cc1 | 0.22 |
| O=[N+]([O-])c1ccc(-c2nc3cc(C4=NC5CCCCC5N4)ccc3[nH]2)cc1 (stereo not given) | -4.46 |
| O=C(/C=C/c1ccc(Cl)c(Cl)c1)NC1CCC(CN2CCC(c3nc4cccnc4[nH]3)CC2)CC1 (stereo not given) | -2.89 |
| CC(=O)Nc1cccc(CNCc2ccc(-c3cnc(N4CCCC(C)(C)C4)nc3)cc2)c1 | 0.65 |
| Cc1ccc2c(=NN=Cc3cccc(F)c3)cc(C)[nH]c2c1 | 6.18 |
| Cn1nccc1C(=O)NCCNCc1ccc(-c2ccc(-c3nc4cc(F)ccc4[nH]3)cc2)cc1 | 5.68 |
| COc1ccccc1-c1cc(C(=O)N2CCN(S(=O)(=O)c3ccc(C)cc3)CC2)[nH]n1 | -0.58 |
| OCCNc1nc(Nc2ccccc2)nc2ccccc12 | 2.07 |
| CCCCCCN1CCCN(Cc2ccc(C(=O)Nc3ccc(Cl)cc3)cc2)CC1 | 12.5 |
